About 950 (1.4%) of roughly 69,000 compounds showed an effect of 50% or more. This is one part of a sample in which strong results are shown more often than they occur.
system: Mycobacterium tuberculosis; assay: Cornell M. t heat shock assay; type: functional, organism-based; set-up: dose or concentration left out as unconfirmed; further: in the data most compounds retested in dose-response had high values

Compound | Percent Effect [%]
Cc1ccc2c(c1)CCC21CCN(C(=O)CN(C)C)CC1.O=C(O)C(F)(F)F | -22.19
COCC(=O)N1CCN(CCn2cccn2)c2nc(C)ccc2C1.O=C(O)C(F)(F)F | -7.36
Cl.O[C@@H]1CN(Cc2cccc(F)c2)CC[C@H]1NCc1ccccn1 | 14.29
Cc1noc(NCc2cc(F)ccc2F)n1 | -3.185
Cl.FC(F)(F)c1ccc(-c2cnc(C3CCCN3)cn2)cc1 (stereo not given) | -8.787
Cl.c1csc(-c2noc(C3CNC3)n2)c1 | 3.28
CCOc1ccc(C(=O)CC(SC2CCCCC2)C(=O)O)cc1 (stereo not given) | 28.66
CC(=O)Nc1c(C)noc1/C=C\c1ccc(C)c(S(=O)(=O)NC2CC2)c1 | 14.26
CC(=O)N1CCc2c(nc(N(C)C)nc2NCCc2cccs2)C1 | 53.71
Cc1noc(C)c1C(=O)N1CCOC2(COCCN(C(C)C)C2)C1.O=C(O)C(F)(F)F (stereo not given) | 7.392
CCCN(Cc1ccccn1)Cc1ccccc1OC | 31.04
CN1CC(=O)c2sc(NCCc3ccccc3)nc2C1 | -13.74
CN(C)CCOCC1CN(Cc2ccoc2)Cc2nnn(C)c21.O=C(O)C(F)(F)F.O=C(O)C(F)(F)F (stereo not given) | -17.74
Cc1cc(=O)n(CC(=O)NCCC(C)C)c(-c2cccc(Cl)c2)n1 | 9.879
Cc1nc2cc(O)nn2c(C)c1CCC(=O)NCCCC(C)C | -0.01064
Cn1ncc2c1C(COCC1CC1)N(Cc1ccoc1)CC2.O=C(O)C(F)(F)F.O=C(O)C(F)(F)F (stereo not given) | -34.45
COc1ccc(CNC(C)c2ccccc2Cl)c(OC)c1OC.Cl (stereo not given) | -26.61
Cc1cc(C)cc(CNC(c2ccccc2)c2nccn2C)c1 (stereo not given) | 112.3
CN(CCc1cccc2ccccc12)Cc1nc(N)nc(N(C)C)n1 | 75.75
CN1CCC(c2nc3ccc(-c4ccccc4)cn3n2)CC1.O=C(O)C(F)(F)F | -24.93
O=C(NC1CC1)[C@@]12CCO[C@@H]1CCN(Cc1ccc3c(c1)OCO3)C2.O=C(O)C(F)(F)F | 3.117
CCCn1ccnc1CNC(=O)C1COc2cc(OC)ccc2C1 (stereo not given) | 80.42
COc1ccccc1N1CCC(NCc2c(C)noc2C)C1 (stereo not given) | -23.49
O=C(O)C(F)(F)F.O=C([C@@H]1C[C@@H]2CCN(Cc3ccc4c(c3)OCO4)C[C@@H]2O1)N1CCCC1 | -15.24
Cc1ccc(CN2Cc3nnn(C)c3C(COCc3ccccc3)C2)o1.O=C(O)C(F)(F)F (stereo not given) | -18.88
